Experiment in all cases: yeast three-hybrid, YBZ-1, SC-Leu-His + 0.5 mM 3-AT, 4 days
Common to all, as to conditions: tags: N-Gal4 AD-HA kept; label: inside an RPR1-promoter hybrid RNA with tandem MS2 sites; ssRNA

For one test, the target named is PUM1 PUF domain R8-KFN (Homo sapiens, UniProt Q14671 828-1176, N1122K;Y1123F;Q1126N). In outline:
(§1)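 The interaction score is the log change in how often each variant appears, from input to selection. Frequencies came from PCR-amplified, Illumina-sequenced repeat regions of Pumilio-1 PUF domain libraries grown in strain YBZ-1 (LexA–MS2 coat fusion, HIS3 reporter) alongside matching RNA elements. Input plates were SC-Leu and selection plates were SC-Leu-His + 0.5 mM 3-AT, each for four days, and the log2 calculation used a pseudocount of 1 where a variant was absent.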

The target in another test is PUM1 PUF domain R8-RFF (Homo sapiens, UniProt Q14671 828-1176, N1122R;Y1123F;Q1126F). In short, it runs like this: as §1
The next test has as its target PUM1 PUF domain R8-KKG (Homo sapiens, UniProt Q14671 828-1176, N1122K;Y1123K;Q1126G). In short, it runs like this: as §1
In another test the target is PUM1 PUF domain R8-KKT (Homo sapiens, UniProt Q14671 828-1176, N1122K;Y1123K;Q1126T). In outline:
as §1

The target of the next test is PUM1 PUF domain R1-CGE (Homo sapiens, UniProt Q14671 828-1176, S863C;R864G;Q867E). In short, it runs like this: as §1
Another test has as its target PUM1 PUF domain R4-VYG (Homo sapiens, UniProt Q14671 828-1176, N971V;H972Y;Q975G). In outline: as §1
The target in another test is PUM1 PUF domain R5-GRF (Homo sapiens, UniProt Q14671 828-1176, C1007G;Q1011F). In short, it runs like this:
as §1

The target in the next test is PUM1 PUF domain R5-TRH (Homo sapiens, UniProt Q14671 828-1176, C1007T;Q1011H). In outline: as §1
Another test deals with PUM1 PUF domain R5-GRA (Homo sapiens, UniProt Q14671 828-1176, C1007G;Q1011A). In short, it runs like this: as §1
The next test concerns the target PUM1 PUF domain R5-DWA (Homo sapiens, UniProt Q14671 828-1176, C1007D;R1008W;Q1011A). In outline: as §1
The target in a further test is PUM1 PUF domain R5-GHA (Homo sapiens, UniProt Q14671 828-1176, C1007G;R1008H;Q1011A). In outline:
as §1

Another test deals with PUM1 PUF domain R5-DFD (Homo sapiens, UniProt Q14671 828-1176, C1007D;R1008F;Q1011D). In short, it runs like this:
as §1

The next test deals with PUM1 PUF domain R5-GHG (Homo sapiens, UniProt Q14671 828-1176, C1007G;R1008H;Q1011G). In short, it runs like this:
as §1

For the next test, the target named is PUM1 PUF domain R5-EFD (Homo sapiens, UniProt Q14671 828-1176, C1007E;R1008F;Q1011D). In short, it runs like this:
as §1

The next test addresses PUM1 PUF domain R5-CHQ (Homo sapiens, UniProt Q14671 828-1176, R1008H). In short, it runs like this: as §1
The next test concerns the target PUM1 PUF domain R5-RDK (Homo sapiens, UniProt Q14671 828-1176, C1007R;R1008D;Q1011K). In outline:
as §1

The next test has as its target PUM1 PUF domain R7-RPE (Homo sapiens, UniProt Q14671 828-1176, S1079R;N1080P). In short, it runs like this: as §1
The target in a further test is PUM1 PUF domain R7-VTR (Homo sapiens, UniProt Q14671 828-1176, S1079V;N1080T;E1083R). In outline:
as §1

The next test has as its target PUM1 PUF domain R7-RVT (Homo sapiens, UniProt Q14671 828-1176, S1079R;N1080V;E1083T). In outline:
as §1

Another test addresses PUM1 PUF domain R3-APK (Homo sapiens, UniProt Q14671 828-1176, C935A;R936P;Q939K). In short, it runs like this:
as §1

Chain of PUM1 PUF domain R5-GRA (Q14671 828-1176 C1007G/Q1011A): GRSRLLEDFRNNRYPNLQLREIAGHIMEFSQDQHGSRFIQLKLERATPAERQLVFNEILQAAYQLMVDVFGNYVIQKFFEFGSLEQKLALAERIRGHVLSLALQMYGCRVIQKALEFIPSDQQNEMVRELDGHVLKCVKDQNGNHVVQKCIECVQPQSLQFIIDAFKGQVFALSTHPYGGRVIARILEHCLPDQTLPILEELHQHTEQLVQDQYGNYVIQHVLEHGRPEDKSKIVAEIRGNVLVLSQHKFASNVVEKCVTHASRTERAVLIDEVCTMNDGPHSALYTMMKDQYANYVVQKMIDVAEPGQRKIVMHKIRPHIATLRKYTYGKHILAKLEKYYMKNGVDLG
Chain of PUM1 PUF domain R5-TRH (Q14671 828-1176 C1007T/Q1011H): as the sequence (Q14671 828-1176 C1007G/Q1011A) above, with G180T, A184H counted along it
Chain of PUM1 PUF domain R5-DFD (Q14671 828-1176 C1007D/R1008F/Q1011D): as the sequence (Q14671 828-1176 C1007G/Q1011A) above, with G180D, R181F, A184D counted along it
Chain of PUM1 PUF domain R5-GHG (Q14671 828-1176 C1007G/R1008H/Q1011G): as the sequence (Q14671 828-1176 C1007G/Q1011A) above, with R181H, A184G counted along it
Chain of PUM1 PUF domain R5-GRF (Q14671 828-1176 C1007G/Q1011F): as the sequence (Q14671 828-1176 C1007G/Q1011A) above, with A184F counted along it
Chain of PUM1 PUF domain R8-KFN (Q14671 828-1176 N1122K/Y1123F/Q1126N): as the sequence (Q14671 828-1176 C1007G/Q1011A) above, with G180C, A184Q, N295K, Y296F, Q299N counted along it
Chain of PUM1 PUF domain R7-RVT (Q14671 828-1176 S1079R/N1080V/E1083T): as the sequence (Q14671 828-1176 C1007G/Q1011A) above, with G180C, A184Q, S252R, N253V, E256T counted along it
Chain of PUM1 PUF domain R7-VTR (Q14671 828-1176 S1079V/N1080T/E1083R): as the sequence (Q14671 828-1176 C1007G/Q1011A) above, with G180C, A184Q, S252V, N253T, E256R counted along it
Chain of PUM1 PUF domain R8-KKG (Q14671 828-1176 N1122K/Y1123K/Q1126G): as the sequence (Q14671 828-1176 C1007G/Q1011A) above, with G180C, A184Q, N295K, Y296K, Q299G counted along it
Chain of PUM1 PUF domain R7-RPE (Q14671 828-1176 S1079R/N1080P): as the sequence (Q14671 828-1176 C1007G/Q1011A) above, with G180C, A184Q, S252R, N253P counted along it
Chain of PUM1 PUF domain R3-APK (Q14671 828-1176 C935A/R936P/Q939K): as the sequence (Q14671 828-1176 C1007G/Q1011A) above, with C108A, R109P, Q112K, G180C, A184Q counted along it
Chain of PUM1 PUF domain R8-RFF (Q14671 828-1176 N1122R/Y1123F/Q1126F): as the sequence (Q14671 828-1176 C1007G/Q1011A) above, with G180C, A184Q, N295R, Y296F, Q299F counted along it
Chain of PUM1 PUF domain R1-CGE (Q14671 828-1176 S863C/R864G/Q867E): as the sequence (Q14671 828-1176 C1007G/Q1011A) above, with S36C, R37G, Q40E, G180C, A184Q counted along it

Regarding “GGCUAGAACUAGUGGAUCCCCCGGCGCCCGGCGGCUCGAGCCCGGGUAAGCGUAAAUAGUCUGCAUGCCGCCGGGCGCCAUGCCUGCAGGUCGACUCUAGAAAACAUG”, the binding signal with PUM1 PUF domain R8-KFN is 2.26 log2 enrichment (interaction score); in the test with PUM1 PUF domain R8-RFF, 5.12 log2 enrichment (interaction score); with PUM1 PUF domain R8-KKG it was 2.43 log2 enrichment (interaction score); with PUM1 PUF domain R8-KKT, 3.48 log2 enrichment (interaction score).
For “GGCUAGAACUAGUGGAUCCCCCGGCGCCCGGCGGCUCGAGCCCGGGUAAGUGUAAAUGGUCUGCAUGCCGCCGGGCGCCAUGCCUGCAGGUCGACUCUAGAAAACAUG”, in the test with PUM1 PUF domain R1-CGE, the binding signal was 3.82 log2 enrichment (interaction score).
As to “GGCUAGAACUAGUGGAUCCCCCGGCGCCCGGCGGCUCGAGCCCGGGUAAGUGUAGAUAGUCUGCAUGCCGCCGGGCGCCAUGCCUGCAGGUCGACUCUAGAAAACAUG”, the binding signal with PUM1 PUF domain R4-VYG is 5.26 log2 enrichment (interaction score).
As for “GGCUAGAACUAGUGGAUCCCCCGGCGCCCGGCGGCUCGAGCCCGGGUAAGUGUUAAUAGUCUGCAUGCCGCCGGGCGCCAUGCCUGCAGGUCGACUCUAGAAAACAUG”, the binding signal is 3.3 log2 enrichment (interaction score) with PUM1 PUF domain R5-GRF; 4.41 log2 enrichment (interaction score) with PUM1 PUF domain R5-TRH; 2.93 log2 enrichment (interaction score) in the test with PUM1 PUF domain R5-GRA; 5.07 log2 enrichment (interaction score) with PUM1 PUF domain R5-DWA; 2.33 log2 enrichment (interaction score) with PUM1 PUF domain R5-GHA.
For the sequence “GGCUAGAACUAGUGGAUCCCCCGGCGCCCGGCGGCUCGAGCCCGGGUAAGUGUAAAUAGUCUGCAUGCCGCCGGGCGCCAUGCCUGCAGGUCGACUCUAGAAAACAUG”, the binding signal with PUM1 PUF domain R5-GRF was 1.75 log2 enrichment (interaction score); with PUM1 PUF domain R5-DFD it was 3.03 log2 enrichment (interaction score); with PUM1 PUF domain R8-KFN it was 2.9 log2 enrichment (interaction score); with PUM1 PUF domain R5-TRH, 5.68 log2 enrichment (interaction score); with PUM1 PUF domain R5-GHG, 3.84 log2 enrichment (interaction score); with PUM1 PUF domain R5-GRA, 2.95 log2 enrichment (interaction score). Also, the binding signal in the test with PUM1 PUF domain R5-EFD was 4.36 log2 enrichment (interaction score); in the test with PUM1 PUF domain R5-DWA it was 1.76 log2 enrichment (interaction score); with PUM1 PUF domain R5-GHA, 3.68 log2 enrichment (interaction score); with PUM1 PUF domain R5-CHQ it was 2.46 log2 enrichment (interaction score).
As to “GGCUAGAACUAGUGGAUCCCCCGGCGCCCGGCGGCUCGAGCCCGGGUAAGUGUGAAUAGUCUGCAUGCCGCCGGGCGCCAUGCCUGCAGGUCGACUCUAGAAAACAUG”, the binding signal is 1.36 log2 enrichment (interaction score) with PUM1 PUF domain R5-GRA, 4.75 log2 enrichment (interaction score) with PUM1 PUF domain R5-DWA, 3.2 log2 enrichment (interaction score) with PUM1 PUF domain R5-GHA and 4.56 log2 enrichment (interaction score) with PUM1 PUF domain R5-RDK.
Consider “GGCUAGAACUAGUGGAUCCCCCGGCGCCCGGCGGCUCGAGCCCGGGUAAGUUUAAAUAGUCUGCAUGCCGCCGGGCGCCAUGCCUGCAGGUCGACUCUAGAAAACAUG”, for which the binding signal with PUM1 PUF domain R7-RPE is 3.87 log2 enrichment (interaction score); in the test with PUM1 PUF domain R7-VTR it was 3.74 log2 enrichment (interaction score); in the test with PUM1 PUF domain R7-RVT, 2.57 log2 enrichment (interaction score).
As for “GGCUAGAACUAGUGGAUCCCCCGGCGCCCGGCGGCUCGAGCCCGGGUAAGUGUAAUUAGUCUGCAUGCCGCCGGGCGCCAUGCCUGCAGGUCGACUCUAGAAAACAUG”, the binding signal with PUM1 PUF domain R3-APK was 4.11 log2 enrichment (interaction score).
In the case of “GGCUAGAACUAGUGGAUCCCCCGGCGCCCGGCGGCUCGAGCCCGGGUAAGUGUCAAUAGUCUGCAUGCCGCCGGGCGCCAUGCCUGCAGGUCGACUCUAGAAAACAUG”, the binding signal with PUM1 PUF domain R5-DFD is 2.82 log2 enrichment (interaction score); with PUM1 PUF domain R5-GHG it was 2.77 log2 enrichment (interaction score); with PUM1 PUF domain R5-DWA, 2.25 log2 enrichment (interaction score).

Source of the values: article PMC8384837, “Expanding the binding specificity for RNA recognition by a PUF domain”.
